Pol eta inh – DNA polymerase eta (human) inhibition | Q9Y253 | recombinant Pol eta, fluorescent DNA replication assay | Potency, µM (top dose mostly 114 µM), most hits filed as inhibitors | hit rate 1.2% among 390,000 | AID 588591
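Pol eta at 10 nM preincubated with compounds 15 min at room temperature; reaction started with fluorescent substrate (50 nM final) and read kinetically at 0 and 10 min.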
POLI inh – DNA polymerase iota (human) inhibition. Q9UNA4. Pol iota fluorescent replication assay, 10 min. Potency, µM (series often up to 115 µM), hits mostly inhibitors. hit rate 1% among 390,000
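Fluorescent replication assay read twice, at 0 min and 10 min after adding 50 nM (final) substrate. Enzyme (10 nM) and compounds were first incubated 15 min at room temperature; enzyme-free buffer wells were negative controls.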
TDP1 block – inhibitors of human tyrosyl-DNA phosphodiesterase TDP1; Q9NUW8; recombinant TDP1, AlphaScreen DNA substrate cleavage; Potency, µM (series often up to 130 µM), actives largely listed as inhibitors; hit rate 0.28% among 350,000; further: nearly all actives have a fitted effect of over 40% in size
Target sequence (Q9NUW8 whole entry, looked up): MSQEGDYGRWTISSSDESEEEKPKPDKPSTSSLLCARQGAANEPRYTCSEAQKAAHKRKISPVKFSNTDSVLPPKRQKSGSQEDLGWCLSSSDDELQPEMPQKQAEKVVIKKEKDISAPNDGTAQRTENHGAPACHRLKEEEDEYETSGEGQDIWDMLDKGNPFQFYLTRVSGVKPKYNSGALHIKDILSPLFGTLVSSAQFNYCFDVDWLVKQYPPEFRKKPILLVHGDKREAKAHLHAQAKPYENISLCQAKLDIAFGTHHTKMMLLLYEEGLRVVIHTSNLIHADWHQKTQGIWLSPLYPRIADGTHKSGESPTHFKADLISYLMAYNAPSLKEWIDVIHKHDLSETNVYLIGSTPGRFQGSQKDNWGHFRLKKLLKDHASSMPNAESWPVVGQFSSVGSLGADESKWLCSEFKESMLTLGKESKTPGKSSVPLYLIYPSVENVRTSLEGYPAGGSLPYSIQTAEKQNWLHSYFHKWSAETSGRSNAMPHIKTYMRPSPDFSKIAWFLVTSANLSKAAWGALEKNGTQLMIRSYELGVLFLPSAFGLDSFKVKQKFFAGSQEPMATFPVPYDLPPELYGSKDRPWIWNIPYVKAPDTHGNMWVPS
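Recombinant E. coli-expressed Tdp1 (1 nM) preincubated with compound 15 min at RT, then 5'-biotin/3'-phosphotyrosine-FITC DNA substrate (15 nM) added for 5 min. AlphaScreen beads (10 ug/ml) added, 10 min RT; tyrosine-FITC cleavage read as signal loss.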
Pol kappa inh – blocks human DNA polymerase kappa activity; hit rate 0.53% among 400,000; Q9UBT6; Potency, µM (top dose mostly 107 µM), usual class: inhibitors; purified Pol kappa, fluorescent DNA synthesis assay, 10 min; AID 588579
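Kinetic fluorescence readout at 0 and 10 min followed reaction start with substrate at 50 nM final. Beforehand, enzyme (10 nM Pol kappa) stood 15 min with compound at room temperature; buffer-only wells were negative controls.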
Pol beta inh – DNA polymerase beta (human) inhibition. P06746. Pol beta primer extension/strand displacement, fluorescence kinetic. Potency, µM (doses to about 114 µM), most hits filed as inhibitors. hit rate 1.3% among 340,000
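Pol beta (10 nM) and compounds were preincubated 15 min at room temperature, then 50 nM substrate (final) started primer extension/strand displacement. Reads were taken at 0 and 10 min; concentration-response data were fitted to a four-parameter Hill equation.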
Numbers stand for hits; n = inactive; u = inconclusive; x = no result given; [ ] = remark or other dose. A selection: hits, their analogues and other compounds. The true share with any hit is near 2.4%. The call rests on the fitted dose curve; in most records, active means well fitted curve in the direction sought with a large enough effect; inconclusive means small, poorly fitted or top-dose-only effect, or another doubt; inactive means no such curve, though single readings can be large; an effect the other way counts as inactive or inconclusive.

SMILES	Pol eta inh	POLI inh	TDP1 block	Pol kappa inh	Pol beta inh
COc1ccc(/C=N/NC(=O)c2ccc(Cl)cc2)cc1Cn1cc(Cl)cn1	n	79.4µM	n	u	20µM
COc1ccc(Br)cc1/C=C(\C(=O)O)c1ccc(S(=O)(=O)N2CCCCC2)s1	u	n	n	n	x
O=S(=O)(O)c1cccc2c(N=Nc3ccc(O)c4ncccc34)cccc12	3.2µM	u	x	n	u
O=C1CSC(=S)N1/N=C/c1cc(Br)c(O)c(Br)c1	11µM	14µM	n	16µM	20µM
C=CCN(c1nc(C)c(Br)c(OC)n1)S(=O)(=O)c1ccc(C)cc1	n	n	50µM	n	n
C#Cc1ccc([C@H]2C=C(C(=O)OCC=C)O[C@@H](OCc3ccc(CO)cc3)C2)cc1	28µM	u	x	u	x
Cc1cc(O)ccc1C1(c2ccc(O)cc2C)OC(=O)c2ccccc21	u	n	n	n	u
CC(=O)N1c2ccc(S(=O)(=O)NCC3CCC(C(=O)N4CCC(C)CC4)CC3)cc2CC1C (centres undefined)	n	79.4µM	n	n	n
O=c1/c(=C/c2ccccn2)sc2nc3ccccc3n12	u	n	n	n	u
COCCNC(=O)c1ccccc1NC(=O)Nc1ccccc1	n	n	n	n	n
NC(CSC(c1ccccc1)(c1ccccc1)c1cccc2ccccc12)C(=O)O (centres undefined)	20µM	u	x	u	x
Cc1ccc(C(=O)Nc2nnc(S(=O)(=O)N3CCN(c4ccc(F)cc4)CC3)s2)cc1	n	n	n	n	n
CCCCC(=O)Nc1ccc(C(=O)NNC(=O)CCc2ccccc2)cc1	n	n	x	n	u
CCOc1cc(C(=O)NCC(c2ccc(N(C)C)cc2)N2CCOCC2)cc(OCC)c1OCC (centres undefined)	n	n	n	n	n
Cc1ccc(CCNC(=O)CN(c2ccc(C(C)C)cc2)S(=O)(=O)c2c(C)nn(C)c2C)cc1	n	n	n	n	n
CCn1cnc2c(Nc3ccc(Cc4cccnc4)cc3)nc(C#N)nc21	x	x	n	x	x
O=[N+]([O-])c1ccc(Sc2cccc[n+]2[O-])c2nonc12	4.5µM	3.5µM	n	32µM	20µM
O=C(N/N=C/c1cc(Br)c(O)c(Br)c1O)c1cccnc1	39.8µM	n	x	n	39.8µM
N#C/C(=C\c1ccc(O)c(O)c1)C(=O)NCCc1ccccc1	8.9µM	u	n	u	n
CN(Cc1ccccc1)/[N+]([O-])=N/Oc1ccc([N+](=O)[O-])cc1[N+](=O)[O-]	x	u	x	n	x
CCOC(=O)c1nn(-c2ccc(C)cc2)c(C)c1C(C)=O	n	n	n	n	n
O=C(Nc1ccc(N2CCOCC2)cc1N1CCOCC1)c1ccc([N+](=O)[O-])cc1	u	n	n	n	n
O=C1OC2(c3cc(I)c(O)c(I)c3Oc3c2cc(I)c(O)c3I)c2c(Cl)c(Cl)c(Cl)c(Cl)c21	x	x	n	7.5µM	x
Brc1ccc(C2=CC(c3cccs3)n3ncnc3N2)cc1 (centres undefined)	u	u	n	n	50µM
COc1ccccc1CNC(=O)CCc1c(C)c2cc3c(C)coc3cc2oc1=O	n	n	n	n	n

Screening results deposited in PubChem BioAssay by National Center for Advancing Translational Sciences (NCATS).
